According to PubChem BioAssay (EPA / NIEHS):
Activity calls are given as the source filed them. Rule for the calls: active = hit-call score of the fitted dose curve at least 0.9, where 1 is the maximum; inactive = score below 0.9.

Assays:
[1] = read-out: growth arrest and DNA damage 45 (GADD45A), GADD45A (gene 1647); assay: LTEA_HepaRG_GADD45A: Life Technologies and Expression Analysis (LTEA) Assay for growth arrest and DNA damage 45 (GADD45A) using HepaRG (AID 2283458); settings: mRNA level, 48 h; actives raise or lower the signal
How it was run: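 GADD45A expression was measured by TaqMan qRT-PCR against three housekeeping genes (ACTB, GAPDH, POLR2A) after 48 h treatment of HepaRG cells. Eight-point half-log series up to 100 uM in 0.5% DMSO, run in duplicate.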

[2] = read-out: Forkhead box O3 (FOXO3), FOXO3 (gene 2309); assay: LTEA_HepaRG_FOXO3: Life Technologies and Expression Analysis (LTEA) Assay for Forkhead box O3 (FOXO3) using HepaRG (AID 2283459); settings: mRNA level, 48 h; actives raise or lower the signal
How it was run: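 FOXO3 transcript measured by qRT-PCR (normalized to ACTB, GAPDH, POLR2A) after 48 h exposure of HepaRG cells in serum-free induction medium. Duplicates, eight half-log concentrations up to 100 uM, 0.5% DMSO; gain or loss fitted against DMSO.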

[3] = read-out: ABC Transporter (ABCB1), ABCB1 (gene 5243); assay: LTEA_HepaRG_ABCB1: Life Technologies and Expression Analysis (LTEA) Assay for ABC Transporter (ABCB1) using HepaRG (AID 2283460); settings: mRNA level, 48 h; actives raise or lower the signal
How it was run: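 ABCB1 transcript level measured by TaqMan qRT-PCR against three housekeeping genes after 48 h chemical exposure of differentiated HepaRG cells. Top concentration 100 uM, half-log steps, eight points, 0.5% DMSO vehicle; bidirectional fit relative to DMSO.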

[4] = read-out: growth arrest and DNA damage 45 (GADD45B), GADD45B (gene 4616); assay: LTEA_HepaRG_GADD45B: Life Technologies and Expression Analysis (LTEA) Assay for growth arrest and DNA damage 45 (GADD45B) using HepaRG (AID 2283461); settings: mRNA level, 48 h; actives raise or lower the signal
How it was run: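 Human HepaRG monolayers receive chemicals for 48 h at eight half-log concentrations, highest 100 uM, in 0.5% DMSO. Expression is measured by TaqMan qRT-PCR and normalized to ACTB, GAPDH and POLR2A.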

[5] = read-out: ABC Transporter (ABCC3), ABCC3 (gene 8714); assay: LTEA_HepaRG_ABCC3: Life Technologies and Expression Analysis (LTEA) Assay for ABC Transporter (ABCC3) using HepaRG (AID 2283462); settings: mRNA level, 48 h; actives raise or lower the signal
How it was run: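 Transcriptional change of ABCC3 in HepaRG after 48 h treatment, determined by qRT-PCR normalized to endogenous controls. Concentrations spanned eight half-log steps to 100 uM in 0.5% DMSO.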

[6] = read-out: ABC Transporter (ABCB11), ABCB11 (gene 8647); assay: LTEA_HepaRG_ABCB11: Life Technologies and Expression Analysis (LTEA) Assay for ABC Transporter (ABCB11) using HepaRG (AID 2283463); settings: mRNA level, 48 h; actives raise or lower the signal
How it was run: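 ABCB11 transcript levels quantified by TaqMan qRT-PCR against three housekeeping genes after 48 h chemical exposure of HepaRG cultures. Concentrations up to 100 uM in half-log steps, 0.5% DMSO vehicle; both induction and suppression scored.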

[7] = read-out: Broad substrate specificity ATP-binding cassette transporter ABCG2 (Homo sapiens) (UniProt Q9UNQ0); assay: LTEA_HepaRG_ABCG2: Life Technologies and Expression Analysis (LTEA) Assay for ABC Transporter (ABCG2) using HepaRG (AID 2283465); settings: mRNA level, 48 h; actives raise or lower the signal
How it was run: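 ABCG2 transcript was quantified by TaqMan qRT-PCR against three housekeeping genes in HepaRG cells. Cells were treated in duplicate for 48 h across an 8-point half-log series up to 100 uM, with 0.5% DMSO vehicle. Gain or loss versus DMSO was fit.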

[8] = read-out: ATP-citrate lyase (ACLY), ACLY (gene 47); assay: LTEA_HepaRG_ACLY: Life Technologies and Expression Analysis (LTEA) Assay for ATP-citrate lyase (ACLY) using HepaRG (AID 2283466); settings: mRNA level, 48 h; actives raise or lower the signal
How it was run: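 ACLY mRNA quantified by qRT-PCR on Fluidigm arrays against three housekeeping genes, after 48 h chemical treatment of HepaRG cells (top concentration 100 uM, half-log steps, 0.5% DMSO vehicle). Up- or down-regulation fitted relative to DMSO.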

[9] = read-out: Alkaline Phosphatase, Placental (ALPP) gene, ALPP (gene 250); assay: LTEA_HepaRG_ALPP: Life Technologies and Expression Analysis (LTEA) Assay for Alkaline Phosphatase, Placental (ALPP) gene using HepaRG (AID 2283468); settings: mRNA level, 48 h; actives raise or lower the signal
How it was run: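 Using human liver HepaRG cells, chemicals are tested in duplicate over 48 h at half-log concentrations topping at 100 uM; phenobarbital 1 mM serves as induction control. ALPP mRNA change by qRT-PCR, bidirectional fit against vehicle.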

[10] = read-out: Bcl-2 (BAD) gene, BAD (gene 572); assay: LTEA_HepaRG_BAD: Life Technologies and Expression Analysis (LTEA) Assay for Bcl-2 (BAD) gene using HepaRG (AID 2283469); settings: mRNA level, 48 h; actives raise or lower the signal
How it was run: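 Read-out: qRT-PCR of BAD mRNA, normalized to three housekeeping genes. Human HepaRG cultures got 48 h chemical exposure in 0.5% DMSO, duplicate eight-point half-log series topping at 100 uM. Gain or loss of signal fitted versus DMSO vehicle.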

[11] = read-out: Bcl-2 (BAX) gene, BAX (gene 581); assay: LTEA_HepaRG_BAX: Life Technologies and Expression Analysis (LTEA) Assay for Bcl-2 (BAX) gene using HepaRG (AID 2283470); settings: mRNA level, 48 h; actives raise or lower the signal
How it was run: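 Gene expression measured by Fluidigm qRT-PCR with three housekeeping genes for normalisation. HepaRG cells, plated 48 h beforehand, treated 48 h at up to 100 uM (8-point, half-log) in 0.5% DMSO. Bidirectional fitting versus DMSO.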

[12] = read-out: adenosine kinase (ADK) gene, ADK (gene 132); assay: LTEA_HepaRG_ADK: Life Technologies and Expression Analysis (LTEA) Assay for adenosine kinase (ADK) gene using HepaRG (AID 2283471); settings: mRNA level, 48 h; actives raise or lower the signal
How it was run: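 ADK expression quantified by qRT-PCR, normalised to three housekeeping genes, after 48 h exposure of HepaRG cells to eight concentrations (top 100 uM, half-log steps, duplicate, 0.5% DMSO). Up- or down-regulation fitted relative to vehicle.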

[13] = read-out: Alpha-fetoprotein (AFP) gene, AFP (gene 174); assay: LTEA_HepaRG_AFP: Life Technologies and Expression Analysis (LTEA) Assay for Alpha-fetoprotein (AFP) gene using HepaRG (AID 2283472); settings: mRNA level, 48 h; actives raise or lower the signal
How it was run: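 AFP transcript measured by TaqMan qRT-PCR with three housekeeping genes for normalization, after 48 h chemical treatment of HepaRG cells (top 100 uM, half-log steps, 0.5% DMSO). Gain or loss fitted against vehicle.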

BCL2L11 (gene 10018) = assay: LTEA_HepaRG_BCL2L11: Life Technologies and Expression Analysis (LTEA) Assay for Bcl-2 (BCL2L11) gene using HepaRG (AID 2283473); settings: mRNA level, 48 h; actives raise or lower the signal
How it was run: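 Human hepatic HepaRG cultures are treated 48 h with test chemicals (maximum 100 uM, 0.5% DMSO vehicle). Expression of BCL2L11 is measured by qRT-PCR against ACTB, GAPDH and POLR2A, with activity in either direction scored relative to vehicle.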

[14] = read-out: Apolipoprotein A-V (APOA5) gene, APOA5 (gene 116519); assay: LTEA_HepaRG_APOA5: Life Technologies and Expression Analysis (LTEA) Assay for Apolipoprotein A-V (APOA5) gene using HepaRG (AID 2283474); settings: mRNA level, 48 h; actives raise or lower the signal
How it was run: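 Concentration-response of APOA5 expression in HepaRG: eight half-log doses to 100 uM, 48 h, qRT-PCR normalized to ACTB/GAPDH/POLR2A, bidirectional fitting with 0.5% DMSO as baseline.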

[15] = read-out: Apoptosis regulator Bcl-2 (Homo sapiens) (UniProt P10415); assay: LTEA_HepaRG_BCL2: Life Technologies and Expression Analysis (LTEA) Assay for Bcl-2 gene using HepaRG (AID 2283475); settings: mRNA level, 48 h; actives raise or lower the signal
How it was run: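 qRT-PCR of BCL2 transcript, normalized to three housekeeping genes (ACTB, GAPDH, POLR2A), after 48 h chemical exposure of HepaRG cells; concentrations top 100 uM with half-log dilutions, 0.5% DMSO vehicle, duplicates; changes up or down fitted relative to vehicle.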

[16] = read-out: Bcl-2 (BID) gene, BID (gene 637); assay: LTEA_HepaRG_BID: Life Technologies and Expression Analysis (LTEA) Assay for Bcl-2 (BID) gene using HepaRG (AID 2283476); settings: mRNA level, 48 h; actives raise or lower the signal
How it was run: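 Duplicate 48 h treatments of HepaRG cells in serum-free induction medium spanned 100 uM downward in half-log steps, 0.5% DMSO. Transcript change quantified by qRT-PCR against three housekeeping genes, fitted up or down versus DMSO.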

[17] = CEETOX_H295R_TESTO: CeeTox H295R High-throughput Steroidogenesis Assay for Testosterone (TESTO) (AID 2283457); settings: actives raise or lower the signal
How it was run: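 Steroidogenesis in H295R cells following OECD 456 with minor changes; 48 h exposure. Medium testosterone by HPLC-MS/MS, DMSO as baseline, with MTT viability run in parallel.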

[18] = read-out: ABC Transporter (ABCC2), ABCC2 (gene 1244); assay: LTEA_HepaRG_ABCC2: Life Technologies and Expression Analysis (LTEA) Assay for ABC Transporter (ABCC2) using HepaRG (AID 2283464); settings: mRNA level, 48 h; actives raise or lower the signal
How it was run: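 After plating and 48 h culture, HepaRG medium is replaced with serum-free induction medium and chemicals are added (8 concentrations, max 100 uM, 0.5% DMSO) for 48 h. Total RNA then undergoes qRT-PCR for ABCC2 with housekeeping normalization.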

[19] = read-out: Peroxisomal acyl-coenzyme A oxidase 1 (ACOX1) gene, ACOX1 (gene 51); assay: LTEA_HepaRG_ACOX1: Life Technologies and Expression Analysis (LTEA) Assay for Peroxisomal acyl-coenzyme A oxidase 1 (ACOX1) gene using HepaRG (AID 2283467); settings: mRNA level, 48 h; actives raise or lower the signal
How it was run: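 ACOX1 transcript levels were quantified by TaqMan qRT-PCR against three housekeeping genes after 48 h chemical exposure of differentiated human HepaRG cells. Exposure used eight half-log steps topping at 100 uM, 0.5% DMSO vehicle, in duplicate. Bidirectional curve fits were made relative to DMSO.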

Measured: AC50

Chain of Apoptosis regulator Bcl-2 (Homo sapiens) (P10415 whole entry, looked up): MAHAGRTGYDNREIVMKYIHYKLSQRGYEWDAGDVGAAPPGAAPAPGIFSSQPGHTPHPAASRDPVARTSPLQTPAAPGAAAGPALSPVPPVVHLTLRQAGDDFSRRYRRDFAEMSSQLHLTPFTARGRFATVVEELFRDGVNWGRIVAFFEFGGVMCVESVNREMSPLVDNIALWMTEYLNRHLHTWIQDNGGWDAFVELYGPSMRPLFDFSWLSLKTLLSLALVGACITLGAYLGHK
Chain of Broad substrate specificity ATP-binding cassette transporter ABCG2 (Homo sapiens) (Q9UNQ0 whole entry, looked up): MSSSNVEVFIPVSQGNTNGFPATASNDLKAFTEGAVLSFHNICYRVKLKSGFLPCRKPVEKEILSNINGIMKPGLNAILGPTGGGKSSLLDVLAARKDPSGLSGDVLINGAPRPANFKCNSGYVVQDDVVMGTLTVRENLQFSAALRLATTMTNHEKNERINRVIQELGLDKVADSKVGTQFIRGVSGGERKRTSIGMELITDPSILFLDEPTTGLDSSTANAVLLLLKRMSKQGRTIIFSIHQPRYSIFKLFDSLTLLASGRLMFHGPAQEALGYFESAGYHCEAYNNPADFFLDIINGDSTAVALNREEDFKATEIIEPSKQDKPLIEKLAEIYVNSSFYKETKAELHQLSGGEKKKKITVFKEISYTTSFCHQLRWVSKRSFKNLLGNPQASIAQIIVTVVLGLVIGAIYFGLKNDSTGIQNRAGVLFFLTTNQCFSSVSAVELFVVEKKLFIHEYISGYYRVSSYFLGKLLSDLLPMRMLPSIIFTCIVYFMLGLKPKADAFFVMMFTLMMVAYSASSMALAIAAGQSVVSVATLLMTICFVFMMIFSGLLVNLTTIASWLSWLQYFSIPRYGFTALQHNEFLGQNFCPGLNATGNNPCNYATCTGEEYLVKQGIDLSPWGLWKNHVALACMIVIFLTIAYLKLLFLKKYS

OB(O)O
not listed: [17] | [18] | [19]
inactive: all other assays above

c1ccc(Nc2ccccc2)cc1
not listed: [7] | [17] | [18] | [19]
inactive: all other assays above

CCCN(CCC)C(=O)SCC
not listed: [1] | [18] | [19]
inactive: all other assays above

O=C(c1ccccc1)C1CCCCC1
not listed: [17] | [19]
inactive: all other assays above

CCCOC(=O)NCCCN(C)C
not listed: [17] | [18] | [19]
inactive: all other assays above

c1ccc2[nH]c(-c3cscn3)nc2c1
active: [7] 9.92 µM
inactive: all other assays above
